Measurements: PubChem BioAssay
Results with a measured potency or affinity are listed apart. Inconclusive results are not listed. Unmarked numbers belong to inactive results. Unless noted, no rule for the calls is given here.

Assay: cytotoxicity in IOSE-T80 ovarian epithelial cells, dose response, selectivity assay for PAX8 inhibitor project, cell-based, cherry-pick (AID 687032;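 active = fitted half-maximal concentration for viability loss no higher than twice the top valid dose, in every repeat run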;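 also: cells exposed to compound for 96 h before reading; 0% = neutral control wells and -100% = 2 µM mitoxantrone kill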)
Conditions: CellTiterGlo ATP luminescence, 96 h; series mostly up to 35 µM; activity change, negative = viability loss: at the top concentration

SMILES | activity change, negative = viability loss
COc1ccc(NC(=O)Nc2ccc3c(c2)C(=O)N([C@H](C)CO)C[C@H](C)[C@H](CN(C)Cc2ccc(C(F)(F)F)cc2)OCCCC[C@H](C)O3)cc1 | 5.1%
Cc1ccc2nc(-c3ccc(Br)cc3)cn2c1 | 9.79%
C[C@@H]1CCCCO[C@H](CN(C)Cc2ccc(Cl)c(Cl)c2)[C@@H](C)CN([C@@H](C)CO)C(=O)c2cc(NS(=O)(=O)c3ccccc3)ccc2O1 | 15.2%
C[C@@H]1CN([C@@H](C)CO)C(=O)Cc2cc(NC(=O)Cc3ccccc3)ccc2O[C@H]1CN(C)Cc1ccc(-c2ccccc2)cc1 | 14.2%
Cn1cnc(S(=O)(=O)N2C[C@@H]3N[C@H](C2)C3c2ccc(-c3ccccc3F)cc2)c1 (stereo not given in full) | 8.74%
COc1ccc(NC(=O)N2CCCCN3[C@H](C2)[C@@H](c2ccc(C#Cc4ccccc4)cc2)[C@@H]3CO)cc1 | 11.1%
COc1ccc(S(=O)(=O)N(C)C[C@@H]2Oc3ccc(NC(=O)Nc4ccc(C(F)(F)F)cc4)cc3CC(=O)N([C@H](C)CO)C[C@@H]2C)cc1 | 11.5% [at 30 µM]
Nc1ccc(-c2nc3ccc(C(=O)O)cc3s2)cc1 | 3.24%
Cn1nnnc1Sc1ncnc2scc(-c3cccc(Br)c3)c12 | 5.01%
O=C(C1CC1)N1C[C@@H]2N[C@H](C1)C2c1ccc(-c2cccc(F)c2)cc1 (stereo not given in full) | 9.02%

Assay: non-specific cell cytotoxicity, dose response, cytotoxicity control for PAX8 inhibitor project, plate reader, dry powder samples (AID 743021)
Conditions: cell line, non-specific cytotoxicity counter-screen; series mostly up to 35 µM; activity change, negative = cytotoxicity: at the top concentration

SMILES | activity change, negative = cytotoxicity
Cc1ccc(S(=O)(=O)Nc2ccc3c(c2)C(=O)N([C@H](C)CO)C[C@@H](C)[C@@H](CN(C)Cc2ccc(C(F)(F)F)cc2)OCCCC[C@H](C)O3)cc1 | 7.16%
C[C@@H]1CN([C@H](C)CO)C(=O)c2cc(NS(=O)(=O)c3ccccc3)ccc2O[C@@H](C)CCCCO[C@H]1CN(C)Cc1ccc(C(F)(F)F)cc1 | -6.64%
NS(=O)(=O)c1ccc(CCN2C(=O)/C(=C\c3ccc(Cl)cc3)SC2=S)cc1 | 31.1%
N#C[C@@H]1[C@@H](c2ccc(C#Cc3ccccc3F)cc2)[C@H](CO)N1C(=O)C1CCCCC1 | -10%
C[C@H](CO)N1C[C@H](C)[C@H](CN(C)Cc2ccc(C(=O)Nc3ccccc3N)cc2)Oc2ccc(N(C)C)cc2C1=O | -31.7%
CCCCCCCCn1c2c(c(=N)c3c1CCC3)CCCC2 | 11.4%
Oc1c(Cl)cc(Cl)c(Cl)c1Cc1c(O)c(Cl)cc(Cl)c1Cl | -20.8%
COc1cccc(-c2ccc(C3[C@@H]4CN(C(=O)C5CC5)C[C@H]3N4)cc2)c1 (stereo not given in full) | -6.51%
O=C(Nc1cccc(C(=O)O)c1)Nc1ccc2c(c1)OCO2 | -37.6%
Cn1cnc(S(=O)(=O)N2C[C@@H]3N[C@H](C2)C3c2ccc(-c3ccccc3F)cc2)c1 (stereo not given in full) | -9.69%
COc1ccc(S(=O)(=O)N(C)C[C@@H]2Oc3ccc(NC(=O)Nc4ccc(C(F)(F)F)cc4)cc3CC(=O)N([C@H](C)CO)C[C@@H]2C)cc1 | -10.4% [at 30 µM]
Cn1nnnc1Sc1ncnc2scc(-c3cccc(Br)c3)c12 | 27.9%
O=C(C1CC1)N1C[C@@H]2N[C@H](C1)C2c1ccc(-c2cccc(F)c2)cc1 (stereo not given in full) | -29.6%

Assay: IGROV1 ovarian cancer cell cytotoxicity, dose response, PAX8 inhibitor project, plate reader, dry powder samples (AID 743043);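 also: more negative means fewer viable cells or more cytotoxicity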
Conditions: series mostly up to 35 µM; activity change, negative = cytotoxicity: at the top concentration

SMILES | activity change, negative = cytotoxicity
COc1ccc(S(=O)(=O)Nc2ccc3c(c2)C(=O)N([C@@H](C)CO)C[C@@H](C)[C@H](CN(C)Cc2ccc(C(F)(F)F)cc2)OCCCC[C@H](C)O3)cc1 | 23.7% [at 16 µM]
COc1cccc(C#Cc2ccc([C@H]3[C@@H](CO)N(C(=O)C4CCCCC4)[C@H]3C#N)cc2)c1 | -8.02%
COc1ccc(S(=O)(=O)N(C)C[C@@H]2OCCCC[C@H](C)Oc3ccc(NS(=O)(=O)c4ccc(Cl)cc4)cc3C(=O)N([C@H](C)CO)C[C@@H]2C)cc1 | -15.6%
COc1ccccc1C#Cc1ccc([C@H]2[C@H](C#N)N(C(=O)C3CC3)[C@H]2CO)cc1 | -65.9%
N#C[C@H]1[C@H](c2ccc(C#Cc3ccccc3F)cc2)[C@H](CO)N1C(=O)C1CCC1 | -13.2%
COc1ccccc1S(=O)(=O)N(C)C[C@H]1Oc2cc(C#CCC3CCCC3)ccc2S(=O)(=O)N([C@@H](C)CO)C[C@H]1C | 12.7%
COc1ccccc1C#Cc1ccc([C@H]2[C@H](C#N)N(C(=O)C3CCC3)[C@H]2CO)cc1 | -1.14%
C[C@@H]1CN([C@@H](C)CO)S(=O)(=O)c2ccc(C#Cc3ccccc3F)cc2O[C@H]1CN(C)C(=O)Cc1ccccc1 | -5.14%
COc1ccc(CN(C)C[C@@H]2OCCCC[C@H](C)Oc3ccc(NC(=O)Nc4ccc(C(F)(F)F)cc4)cc3C(=O)N([C@@H](C)CO)C[C@H]2C)cc1 | -30.4%
O=C(C[C@@H]1C[C@@H]2c3cc(NS(=O)(=O)c4ccc(F)cc4)ccc3O[C@@H]2[C@@H](CO)O1)NCc1ccc(Oc2ccccc2)cc1 | -6.53%
C[C@H](CO)N1C[C@H](C)[C@H](CN(C)Cc2ccc3c(c2)OCO3)OCCCC[C@H](C)Oc2ccc(NC(=O)Nc3ccc(C(F)(F)F)cc3)cc2C1=O | -38.9%
O=C(C[C@H]1C[C@@H]2c3cc(NS(=O)(=O)c4ccc(F)cc4)ccc3O[C@@H]2[C@@H](CO)O1)N1CCc2ccccc2C1 | -18%
O=C1CN(S(=O)(=O)Cc2ccccc2)C[C@H]2[C@H](c3ccc(C#Cc4ccc(F)cc4)cc3)[C@H](CO)N12 | 9.7%
CCCC#Cc1ccc([C@H]2[C@@H](C#N)N(C(=O)C3CCCCC3)[C@H]2CO)cc1 | -2.71%
C[C@H]1CCCCO[C@H](CN(C)S(=O)(=O)c2ccccc2)[C@@H](C)CN([C@@H](C)CO)C(=O)c2cc(NS(=O)(=O)c3ccc(Cl)cc3)ccc2O1 | 1.91%
C[C@@H]1CN([C@@H](C)CO)C(=O)Cc2cc(NC(=O)Cc3ccccc3)ccc2O[C@H]1CN(C)Cc1ccc(-c2ccccc2)cc1 | 4.33%
COc1ccc(NC(=O)N2CCCCN3[C@H](C2)[C@@H](c2ccc(C#Cc4ccccc4)cc2)[C@@H]3CO)cc1 | 6.63%
